The text below walks through data of PubChem BioAssay (NCI).

The panel holds about 83,000 compounds, 20% with a hit somewhere; the sample as a whole holds those more often.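 Percent growth is the endpoint: 0 to 100 indicates growth inhibition (40 means 60% inhibition), 0 means no net growth, and negative values indicate cell death.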 A number with no mark means an inactive call. Active and inactive are the calls of the source. Rule for the calls: active = growth percent below 10; inactive = the rest.

Test systems include DU-145 prostate; K-562 leukemia; MALME-3M melanoma; MDA-MB-231 breast; RXF 393 renal; SF-268 CNS; SF-295 CNS; SF-539 CNS; UACC-257 melanoma; M14 melanoma; HCT-15 colon; HT29 colon; SNB-75 CNS; SNB-19 CNS; U251 CNS; SK-MEL-5 melanoma; UACC-62 melanoma; LOX IMVI melanoma; SK-MEL-28 melanoma; PC-3 prostate.
Common to all, as to assay: NCI-60 one-dose screen, 48 h (100 = growth as untreated, 0 = no growth, -100 = all killed)
Common to all, as to settings: 10 µM unless noted

Turning to `COc1ccc(/C=C/C(=O)c2ccc(NC(=O)CSc3nc4c([nH]3)c(=O)n(C)c(=O)n4C)cc2)cc1OC`, the growth in the assay with DU-145 prostate was 97.4%; in the assay on K-562 leukemia, 79.3%; in the assay on MALME-3M melanoma, 95.9%; in the assay with MDA-MB-231 breast, 84.4%; in the assay on RXF 393 renal it was 87.5%; in the assay on SF-268 CNS it was 83%. For the same molecule, the growth in the assay with SF-295 CNS was 92.6%; in the assay with SF-539 CNS it was 80.1%; in the assay with UACC-257 melanoma, 87.4%; with M14 melanoma, 92.5%; with HCT-15 colon, 89%; in the assay with HT29 colon, 103%. Also, the growth was 82.3% in the assay with SNB-75 CNS; 62.5% with SNB-19 CNS; 49.6% in the assay on U251 CNS; 92% with SK-MEL-5 melanoma; 81.4% with UACC-62 melanoma; 78.3% in the assay with LOX IMVI melanoma. The growth in the assay with SK-MEL-28 melanoma is 95.7%.
As for `CC/C(Cc1ccccc1)=C(\c1ccc(OCCCN(C)C)cc1)c1ccc(OC(=O)NCc2ccccc2)cc1`, the growth in the assay with DU-145 prostate is 73.9%; in the assay on K-562 leukemia it was -31.7% (active); in the assay on MALME-3M melanoma, 41.8%; in the assay with MDA-MB-231 breast, 65.2%; with RXF 393 renal it was 80%; with SF-268 CNS it was 72.4%. The growth in the assay on SF-295 CNS was 110%; in the assay with SF-539 CNS it was 93%; with UACC-257 melanoma, 83.4%; in the assay with M14 melanoma, 18.8%; in the assay with HCT-15 colon it was 4.38% (active); in the assay with HT29 colon it was 7.12% (active). In addition, the growth in the assay with SNB-75 CNS was 69.4%; in the assay on SNB-19 CNS it was 76.3%; with U251 CNS, 35.7%; with SK-MEL-5 melanoma it was 74.4%; in the assay on UACC-62 melanoma, 85%; with LOX IMVI melanoma it was 15.5%. The growth with SK-MEL-28 melanoma is 90%.
Regarding `O=C(N=Nc1c(O)[nH]c2ccccc12)Nc1ccc(F)cc1`, the growth in the assay with DU-145 prostate is 105%; in the assay with K-562 leukemia, 85%; in the assay on MALME-3M melanoma, 97.6%; with MDA-MB-231 breast it was 94%; with RXF 393 renal it was 110%; in the assay on SF-268 CNS, 104%. In addition, the growth in the assay with SF-295 CNS is 95%; in the assay on SF-539 CNS, 94.9%; in the assay on UACC-257 melanoma, 93.9%; with M14 melanoma it was 99.7%; in the assay with HCT-15 colon it was 97%; in the assay with HT29 colon, 102%. For the same molecule, the growth with SNB-75 CNS was 91.3%; in the assay with SNB-19 CNS it was 97%; in the assay on U251 CNS, 90.7%; with SK-MEL-5 melanoma it was 101%; in the assay with UACC-62 melanoma, 79.3%; in the assay on LOX IMVI melanoma, 92.2%. Further, the growth with SK-MEL-28 melanoma was 108%.
On to `CN1CCN(CC(=O)Nc2ccc3ncnc(Nc4ccc(Oc5cccc(C(F)(F)F)c5)c(Cl)c4)c3c2)CC1`, for which the growth in the assay with DU-145 prostate is 23.9%; in the assay on K-562 leukemia, -27.3% (active); in the assay with MALME-3M melanoma, -77.1% (active); in the assay with MDA-MB-231 breast, -58.1% (active); in the assay with RXF 393 renal, -78.6% (active); in the assay on SF-268 CNS it was 11.3%. Further, the growth with SF-295 CNS was -44.7% (active); with SF-539 CNS, -84.5% (active); in the assay on UACC-257 melanoma, -56.1% (active); with M14 melanoma, -86.5% (active); with HCT-15 colon, -12.2% (active); in the assay on HT29 colon, -19.2% (active). Further, the growth in the assay with SNB-75 CNS is 68.8%; in the assay on SNB-19 CNS, 28.5%; in the assay with U251 CNS, 0.145% (active); in the assay with PC-3 prostate, 42.9%; in the assay with SK-MEL-5 melanoma, -58% (active); in the assay with LOX IMVI melanoma it was -94.6% (active). The growth in the assay with SK-MEL-28 melanoma was -89% (active).
With `O=C(N/N=C\c1cccc([N+](=O)[O-])c1)N/N=C/c1cccc([N+](=O)[O-])c1`, the growth was 116% in the assay on DU-145 prostate; 99.4% with K-562 leukemia; 109% in the assay with MALME-3M melanoma; 100% in the assay on MDA-MB-231 breast; 106% in the assay with RXF 393 renal; 102% with SF-268 CNS. Further, the growth was 106% with SF-295 CNS; 111% in the assay on SF-539 CNS; 97.4% in the assay on UACC-257 melanoma; 113% in the assay with M14 melanoma; 109% with HCT-15 colon; 114% in the assay with HT29 colon. In addition, the growth with SNB-75 CNS is 88.8%; with SNB-19 CNS, 100%; in the assay on U251 CNS it was 97.3%; with SK-MEL-5 melanoma it was 95.9%; with UACC-62 melanoma, 92.5%; with LOX IMVI melanoma it was 103%. The growth in the assay with SK-MEL-28 melanoma is 110%.
As for `C/C(=N\O)c1ccc(NC(=O)CSc2nnc(-c3cc(-c4ccc(S(N)(=O)=O)cc4)nc4ccccc34)n2-c2ccccc2)cc1`, the growth with DU-145 prostate is 80.3%; in the assay with K-562 leukemia, 43%; in the assay on MALME-3M melanoma it was 80%; with MDA-MB-231 breast, 74.3%; in the assay with RXF 393 renal, 83.9%; in the assay with SF-268 CNS, 60.3%. Further, the growth was 92.2% with SF-295 CNS; 76.4% in the assay on SF-539 CNS; 87.3% with UACC-257 melanoma; 74.4% in the assay with M14 melanoma; 81% in the assay on HCT-15 colon; 66.2% in the assay with HT29 colon. For the same molecule, the growth with SNB-75 CNS is 24.3%; with SNB-19 CNS, 66.9%; with U251 CNS it was 62.5%; with SK-MEL-5 melanoma it was 54%; in the assay on UACC-62 melanoma it was 62.4%; with LOX IMVI melanoma it was 37.7%. In addition, the growth with SK-MEL-28 melanoma is 84.4%.
With `S=c1nc2oc(-c3ccccc3)c(-c3ccccc3)c2c(/N=C\c2ccco2)[nH]1`, the growth was 100% with DU-145 prostate; 89.3% in the assay with K-562 leukemia; 99.3% in the assay with MALME-3M melanoma; 98.5% with MDA-MB-231 breast; 99.3% in the assay on RXF 393 renal; 90.2% with SF-268 CNS. Besides, the growth with SF-295 CNS was 94.3%; in the assay on SF-539 CNS it was 95.8%; with UACC-257 melanoma it was 105%; with M14 melanoma it was 103%; in the assay on HCT-15 colon it was 85.6%; in the assay with HT29 colon, 98.3%. The growth with SNB-75 CNS was 74.2%; in the assay with SNB-19 CNS, 95.2%; in the assay on U251 CNS, 91.4%; with SK-MEL-5 melanoma it was 94.6%; in the assay with UACC-62 melanoma, 90.9%; with LOX IMVI melanoma it was 92.9%. For the same molecule, the growth with SK-MEL-28 melanoma was 109%.
On to `CSC1=Nc2c(c(C)c(-c3ccccc3)n2CCCC(=O)O)C2=NC(=O)C[C@H](C)N12`, for which the growth was 115% with DU-145 prostate; 101% with K-562 leukemia; 102% with MALME-3M melanoma; 138% in the assay on MDA-MB-231 breast; 106% in the assay with RXF 393 renal; 110% in the assay on SF-268 CNS. In addition, the growth is 106% in the assay on SF-295 CNS; 85.5% in the assay with SF-539 CNS; 108% in the assay on UACC-257 melanoma; 102% in the assay on M14 melanoma; 127% in the assay on HCT-15 colon; 94.1% in the assay with HT29 colon. Moreover, the growth was 79.7% in the assay on SNB-75 CNS; 101% in the assay with SNB-19 CNS; 103% with U251 CNS; 97.6% in the assay with PC-3 prostate; 92.4% in the assay on SK-MEL-5 melanoma; 105% in the assay with SK-MEL-28 melanoma.
